From ChEMBL document CHEMBL1201862, “PubChem BioAssay data set” (2004)
The campaign covered roughly 390,000 compounds. About 17,000 (4.4%) were called active. About 8% were inconclusive and are not listed. This is one part of a sample in which actives are shown more often than they occur. The rule behind the calls is not given here.

Each compound was assayed against T1, Lysine-specific demethylase 4A (Homo sapiens) (UniProt O75164) (assay: qHTS Assay for Inhibitors of JMJD2A-Tudor Domain. [Related pubchem assays (depositor defined):AID504402]).
T1 sequence (whole entry): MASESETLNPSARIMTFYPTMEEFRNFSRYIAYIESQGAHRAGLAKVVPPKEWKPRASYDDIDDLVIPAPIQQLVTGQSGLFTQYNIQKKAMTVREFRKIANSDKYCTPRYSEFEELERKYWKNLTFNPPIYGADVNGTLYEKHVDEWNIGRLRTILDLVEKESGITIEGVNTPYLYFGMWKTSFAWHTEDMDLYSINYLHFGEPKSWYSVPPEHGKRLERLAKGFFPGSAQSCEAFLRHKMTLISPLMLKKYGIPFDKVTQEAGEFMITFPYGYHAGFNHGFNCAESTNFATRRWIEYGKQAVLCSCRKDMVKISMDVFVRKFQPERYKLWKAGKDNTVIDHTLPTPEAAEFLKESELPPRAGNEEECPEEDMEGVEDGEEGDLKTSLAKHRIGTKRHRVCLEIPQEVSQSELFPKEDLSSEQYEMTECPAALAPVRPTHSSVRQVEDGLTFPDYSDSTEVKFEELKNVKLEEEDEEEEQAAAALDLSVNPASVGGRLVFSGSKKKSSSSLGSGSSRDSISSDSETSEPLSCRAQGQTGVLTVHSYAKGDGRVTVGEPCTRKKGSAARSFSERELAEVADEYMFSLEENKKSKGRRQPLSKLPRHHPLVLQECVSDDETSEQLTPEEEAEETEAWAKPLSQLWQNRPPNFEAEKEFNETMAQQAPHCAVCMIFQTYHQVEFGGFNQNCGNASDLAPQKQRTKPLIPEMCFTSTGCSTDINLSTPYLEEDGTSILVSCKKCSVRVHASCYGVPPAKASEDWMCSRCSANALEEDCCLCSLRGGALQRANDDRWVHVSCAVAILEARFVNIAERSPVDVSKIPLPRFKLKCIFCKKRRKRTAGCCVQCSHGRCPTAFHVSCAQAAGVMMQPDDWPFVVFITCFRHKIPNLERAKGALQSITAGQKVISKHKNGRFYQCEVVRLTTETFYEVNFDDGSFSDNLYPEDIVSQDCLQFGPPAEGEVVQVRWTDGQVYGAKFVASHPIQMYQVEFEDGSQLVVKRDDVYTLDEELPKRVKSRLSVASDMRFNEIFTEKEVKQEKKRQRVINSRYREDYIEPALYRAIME
Format: functional

Row | Structure (SMILES) | Potency
1 | CCCc1nnc(NC(=O)C2C(=O)c3cccc4c3N(CC4)C2=O)s1 (stereo not drawn) | 44.7 µM (active)
2 | Cl.NC(CCC(=O)O)C(=O)O (stereo not drawn) | 3.55 µM (active)
3 | Cl.N[C@@H](CCC(=O)O)C(=O)O | 20 µM (active)
